# Compound: Nc1ncnc2c1ncn2[C@@H]1O[C@H](COP(=O)(O)OP(=O)(O)OP(=O)(O)O)[C@@H](O)[C@H]1O [adenosine 5'-triphosphate]
# Assay: log2 fold change of tryptic peptide abundance, ligand vs vehicle (limited proteolysis) (log2 ratio); higher = more trypsin-susceptible (destabilized)
# Conditions: ligand concentration: 5 mM; sample: E. coli desalted lysate; replicate design: treated before aliquoting
# Description: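 HT-PELSA: desalted E. coli K-12 BW25113 lysate (with 12 mM MgCl2) incubated with 5 mM ATP (pH 7) or water for 30 min at 25 C, then a 4 min trypsin pulse at 22 C. Peptides were quantified by DIA-MS (4 replicates). Value is the peptide log2 fold change (treated/control); negative = stabilized. Scale: negative = ligand-stabilized region.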
# 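Also: lysate desalted by size exclusion to strip endogenous ATP, peptide intensities built from DIA-NN precursor signals, and peptides missing any value discarded before comparison.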
# UniProt P0CF91, sequence (P0CF91 whole entry): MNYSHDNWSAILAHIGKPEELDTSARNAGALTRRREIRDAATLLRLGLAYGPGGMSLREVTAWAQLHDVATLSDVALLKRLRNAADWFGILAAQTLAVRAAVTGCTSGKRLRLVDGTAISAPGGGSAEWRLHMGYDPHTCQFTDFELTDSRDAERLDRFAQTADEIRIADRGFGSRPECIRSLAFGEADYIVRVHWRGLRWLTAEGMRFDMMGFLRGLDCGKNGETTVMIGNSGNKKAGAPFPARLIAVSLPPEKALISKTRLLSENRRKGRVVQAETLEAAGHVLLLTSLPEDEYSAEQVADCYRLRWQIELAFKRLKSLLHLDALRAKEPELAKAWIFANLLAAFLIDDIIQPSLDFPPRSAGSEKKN
# UniProt P03007, sequence (P03007 whole entry): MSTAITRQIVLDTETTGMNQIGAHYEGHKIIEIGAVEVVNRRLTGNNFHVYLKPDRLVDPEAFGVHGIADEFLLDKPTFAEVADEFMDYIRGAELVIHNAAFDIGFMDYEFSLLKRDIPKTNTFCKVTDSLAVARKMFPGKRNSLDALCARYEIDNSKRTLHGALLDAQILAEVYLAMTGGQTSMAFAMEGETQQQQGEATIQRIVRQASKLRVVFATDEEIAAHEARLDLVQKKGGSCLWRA
# UniProt P39364, sequence (P39364 whole entry): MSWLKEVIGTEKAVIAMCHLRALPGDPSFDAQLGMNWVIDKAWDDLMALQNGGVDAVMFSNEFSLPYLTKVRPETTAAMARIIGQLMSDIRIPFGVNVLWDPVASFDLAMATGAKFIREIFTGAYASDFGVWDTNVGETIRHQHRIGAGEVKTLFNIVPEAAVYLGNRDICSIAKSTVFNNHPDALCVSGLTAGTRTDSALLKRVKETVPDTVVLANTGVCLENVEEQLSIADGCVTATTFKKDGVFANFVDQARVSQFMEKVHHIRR
# UniProt P25539, sequence (P25539 whole entry): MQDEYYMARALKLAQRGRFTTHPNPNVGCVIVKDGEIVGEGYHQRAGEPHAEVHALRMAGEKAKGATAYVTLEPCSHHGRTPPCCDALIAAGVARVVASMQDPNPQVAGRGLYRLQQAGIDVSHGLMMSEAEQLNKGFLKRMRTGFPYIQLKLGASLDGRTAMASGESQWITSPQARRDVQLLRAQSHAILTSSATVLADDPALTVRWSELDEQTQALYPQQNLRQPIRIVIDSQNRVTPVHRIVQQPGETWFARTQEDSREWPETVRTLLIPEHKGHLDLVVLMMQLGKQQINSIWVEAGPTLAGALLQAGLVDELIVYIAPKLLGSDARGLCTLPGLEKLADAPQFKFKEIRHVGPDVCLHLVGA
# UniProt P11664, sequence (P11664 whole entry): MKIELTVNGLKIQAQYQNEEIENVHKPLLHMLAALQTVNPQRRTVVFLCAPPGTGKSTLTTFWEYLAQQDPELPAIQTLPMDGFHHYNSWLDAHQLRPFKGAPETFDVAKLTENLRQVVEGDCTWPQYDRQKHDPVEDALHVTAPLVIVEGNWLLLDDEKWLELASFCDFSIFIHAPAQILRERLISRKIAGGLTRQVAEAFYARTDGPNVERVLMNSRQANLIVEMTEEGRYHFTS
# UniProt P37903, sequence (P37903 whole entry): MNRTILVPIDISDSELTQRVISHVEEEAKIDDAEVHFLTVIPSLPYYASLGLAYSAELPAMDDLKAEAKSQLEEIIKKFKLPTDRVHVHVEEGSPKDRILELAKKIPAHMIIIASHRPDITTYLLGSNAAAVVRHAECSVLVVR
# UniProt Q46927, sequence (Q46927 whole entry): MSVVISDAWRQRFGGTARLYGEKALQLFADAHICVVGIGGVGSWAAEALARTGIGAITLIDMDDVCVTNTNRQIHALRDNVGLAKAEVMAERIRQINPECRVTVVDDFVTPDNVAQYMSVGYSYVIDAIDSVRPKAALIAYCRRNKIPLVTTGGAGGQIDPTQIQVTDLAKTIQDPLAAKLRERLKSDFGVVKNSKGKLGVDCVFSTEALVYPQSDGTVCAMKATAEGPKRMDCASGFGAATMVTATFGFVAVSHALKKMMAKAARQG
# UniProt P46144, sequence (P46144 whole entry): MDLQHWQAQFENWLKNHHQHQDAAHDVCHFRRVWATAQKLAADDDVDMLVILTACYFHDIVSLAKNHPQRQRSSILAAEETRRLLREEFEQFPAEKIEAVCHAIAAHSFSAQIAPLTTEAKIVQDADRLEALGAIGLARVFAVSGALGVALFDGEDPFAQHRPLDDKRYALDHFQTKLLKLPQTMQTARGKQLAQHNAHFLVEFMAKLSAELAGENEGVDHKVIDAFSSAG
# UniProt P00579, sequence (P00579 whole entry): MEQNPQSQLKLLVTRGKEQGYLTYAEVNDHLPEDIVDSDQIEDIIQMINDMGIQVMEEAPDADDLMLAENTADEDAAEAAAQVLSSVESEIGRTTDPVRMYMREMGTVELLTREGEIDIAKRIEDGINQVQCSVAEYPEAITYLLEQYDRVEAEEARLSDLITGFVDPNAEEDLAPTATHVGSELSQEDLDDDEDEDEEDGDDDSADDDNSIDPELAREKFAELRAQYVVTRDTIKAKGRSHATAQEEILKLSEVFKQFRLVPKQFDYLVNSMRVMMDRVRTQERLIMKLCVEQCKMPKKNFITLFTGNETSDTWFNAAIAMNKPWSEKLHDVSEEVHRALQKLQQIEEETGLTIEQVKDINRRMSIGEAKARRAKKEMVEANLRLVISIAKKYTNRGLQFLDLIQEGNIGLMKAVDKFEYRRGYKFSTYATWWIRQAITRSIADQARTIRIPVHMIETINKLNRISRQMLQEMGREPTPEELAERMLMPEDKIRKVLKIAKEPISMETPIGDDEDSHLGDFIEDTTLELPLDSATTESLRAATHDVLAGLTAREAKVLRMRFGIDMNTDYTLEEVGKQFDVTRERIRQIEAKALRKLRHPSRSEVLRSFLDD
# UniProt P0ADV7, sequence (P0ADV7 whole entry): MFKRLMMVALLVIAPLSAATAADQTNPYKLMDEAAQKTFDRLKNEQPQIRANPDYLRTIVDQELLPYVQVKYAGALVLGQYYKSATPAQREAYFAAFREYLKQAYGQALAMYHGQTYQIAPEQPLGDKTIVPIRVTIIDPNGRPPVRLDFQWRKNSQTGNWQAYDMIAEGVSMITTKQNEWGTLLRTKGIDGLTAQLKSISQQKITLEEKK
# UniProt P76550, sequence (P76550 whole entry): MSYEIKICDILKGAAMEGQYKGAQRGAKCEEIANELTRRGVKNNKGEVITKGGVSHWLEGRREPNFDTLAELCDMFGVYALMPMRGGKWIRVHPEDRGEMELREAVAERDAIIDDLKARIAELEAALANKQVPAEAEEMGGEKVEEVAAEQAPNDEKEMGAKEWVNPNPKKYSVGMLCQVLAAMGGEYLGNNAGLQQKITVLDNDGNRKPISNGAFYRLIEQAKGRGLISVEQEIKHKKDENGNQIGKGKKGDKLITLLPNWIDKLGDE
# UniProt P76046, sequence (P76046 whole entry): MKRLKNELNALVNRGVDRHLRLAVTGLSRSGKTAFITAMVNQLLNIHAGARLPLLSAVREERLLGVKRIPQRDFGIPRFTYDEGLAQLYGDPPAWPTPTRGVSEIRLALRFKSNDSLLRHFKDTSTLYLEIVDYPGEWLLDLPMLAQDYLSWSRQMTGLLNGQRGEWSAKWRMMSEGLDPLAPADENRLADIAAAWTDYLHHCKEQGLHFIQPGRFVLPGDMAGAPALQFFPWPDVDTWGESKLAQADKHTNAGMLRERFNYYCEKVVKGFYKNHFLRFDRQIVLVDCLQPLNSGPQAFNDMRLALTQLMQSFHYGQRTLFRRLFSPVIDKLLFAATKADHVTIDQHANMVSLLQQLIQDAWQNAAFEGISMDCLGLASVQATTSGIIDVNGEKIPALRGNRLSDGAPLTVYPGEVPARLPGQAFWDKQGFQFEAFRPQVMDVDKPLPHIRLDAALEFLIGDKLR
# UniProt P45579, sequence (P45579 whole entry): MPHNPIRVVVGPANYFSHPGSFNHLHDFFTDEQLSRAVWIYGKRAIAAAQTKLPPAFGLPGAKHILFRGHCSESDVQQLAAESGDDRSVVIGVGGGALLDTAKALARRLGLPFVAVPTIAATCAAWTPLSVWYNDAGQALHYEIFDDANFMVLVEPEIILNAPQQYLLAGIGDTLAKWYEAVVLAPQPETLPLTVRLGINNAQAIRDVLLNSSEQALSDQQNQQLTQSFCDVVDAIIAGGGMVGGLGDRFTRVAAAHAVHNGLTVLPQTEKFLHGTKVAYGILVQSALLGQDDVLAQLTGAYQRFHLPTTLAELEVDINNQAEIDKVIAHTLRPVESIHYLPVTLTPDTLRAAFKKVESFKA
# UniProt P75682, sequence (P75682 whole entry): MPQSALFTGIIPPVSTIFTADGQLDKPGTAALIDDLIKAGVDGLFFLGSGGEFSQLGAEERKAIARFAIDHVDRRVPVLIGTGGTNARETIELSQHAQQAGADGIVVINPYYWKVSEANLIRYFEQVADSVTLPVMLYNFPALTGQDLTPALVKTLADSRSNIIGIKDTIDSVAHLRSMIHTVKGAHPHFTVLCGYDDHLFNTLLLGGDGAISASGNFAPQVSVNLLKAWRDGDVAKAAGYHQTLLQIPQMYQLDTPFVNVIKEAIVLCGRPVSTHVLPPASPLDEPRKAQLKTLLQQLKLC
# UniProt P07001, sequence (P07001 whole entry): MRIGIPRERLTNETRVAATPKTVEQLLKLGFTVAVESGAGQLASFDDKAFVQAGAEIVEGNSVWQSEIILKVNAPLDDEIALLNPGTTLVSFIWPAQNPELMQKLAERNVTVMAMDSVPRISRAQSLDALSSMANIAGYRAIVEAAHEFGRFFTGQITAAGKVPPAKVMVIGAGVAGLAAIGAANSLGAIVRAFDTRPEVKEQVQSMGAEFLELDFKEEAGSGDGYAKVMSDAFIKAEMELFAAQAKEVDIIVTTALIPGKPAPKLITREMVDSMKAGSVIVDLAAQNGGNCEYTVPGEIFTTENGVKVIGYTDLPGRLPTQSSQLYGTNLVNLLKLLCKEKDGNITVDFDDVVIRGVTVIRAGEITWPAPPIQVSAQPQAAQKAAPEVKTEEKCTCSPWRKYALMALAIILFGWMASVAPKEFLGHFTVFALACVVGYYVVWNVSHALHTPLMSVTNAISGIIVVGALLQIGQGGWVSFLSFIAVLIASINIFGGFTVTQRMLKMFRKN
row,Target,log2 fold change
1,"UniProt P56579 (peptide sequence: MGIQLEQK, peptide start residue: 172)",0.509
2,"UniProt P76536 (peptide sequence: ALSGGVGAEELK, peptide start residue: 66)",0.555
3,"UniProt P77610 (peptide sequence: WLNAHEEGYHK, peptide start residue: 18)",-0.358
4,"UniProt Q46927 (peptide sequence: QINPECR, peptide start residue: 95)",-2.51
5,"UniProt P07001 (peptide sequence: FFTGQITAAGK, peptide start residue: 152)",-0.651
6,"UniProt P46144 (peptide sequence: RVWATAQK, peptide start residue: 32)",-1.44
7,"UniProt P0ADV7 (peptide sequence: LKNEQPQIR, peptide start residue: 42)",0.525
8,"UniProt Q46915 (peptide sequence: AMNSEAVVR, peptide start residue: 181)",-0.607
9,"UniProt P77306 (peptide sequence: TLSPEDLR, peptide start residue: 123)",0.57
10,"UniProt P15038 (peptide sequence: LHTEDITAR, peptide start residue: 265)",-2.37
11,"UniProt P0CF91 (peptide sequence: SLLHLDALR, peptide start residue: 320)",0.694
12,"UniProt P00903 (peptide sequence: GLANPLTVTR, peptide start residue: 117)",-0.376
13,"UniProt P0AC00 (peptide sequence: RYYGGLVEY, peptide start residue: 332)",-0.478
14,"UniProt P04994 (peptide sequence: TGAALHDILHVLK, peptide start residue: 149)",0.643
15,"UniProt P76419 (peptide sequence: GGDCAPTREELLLAHK, peptide start residue: 304)",-1.82
16,"UniProt P00579 (peptide sequence: EPTPEELAER, peptide start residue: 477)",0.829
17,"UniProt P45579 (peptide sequence: VAAAHAVHNGLTVLPQTEK, peptide start residue: 253)",0.992
18,"UniProt P21507 (peptide sequence: DVLGSAPTGTGK, peptide start residue: 43)",-3.34
19,"UniProt P11446 (peptide sequence: GAAAQAVQCANIR, peptide start residue: 312)",-0.854
20,"UniProt P75682 (peptide sequence: AWRDGDVAK, peptide start residue: 229)",-1.32

row,Target,log2 fold change
1,"UniProt P75821 (peptide sequence: DIKEDFRPHR, peptide start residue: 126)",-1.6
2,"UniProt P33368 (peptide sequence: IINITSVHEHTPLPDASAYTAAK, peptide start residue: 135)",0.894
3,"UniProt P27833 (peptide sequence: LCGDGGFTR, peptide start residue: 26)",-0.494
4,"UniProt P03007 (peptide sequence: VTDSLAVAR, peptide start residue: 127)",0.313
5,"UniProt P40719 (peptide sequence: RFTSDAAHELR, peptide start residue: 239)",-2.75
6,"UniProt P36928 (peptide sequence: EAVSEWLYR, peptide start residue: 44)",0.728
7,"UniProt Q46889 (peptide sequence: LQQEGYR, peptide start residue: 188)",-0.564
8,"UniProt P11664 (peptide sequence: GAPETFDVAK, peptide start residue: 101)",-1.46
9,"UniProt P37194 (peptide sequence: GNNQPDIQK, peptide start residue: 28)",0.489
10,"UniProt P76046 (peptide sequence: RLKNELNALVNR, peptide start residue: 3)",0.559
11,"UniProt P20083 (peptide sequence: VQDLQVVGTCGKR, peptide start residue: 147)",-1.89
12,"UniProt P12282 (peptide sequence: QTLHSDATVGQPK, peptide start residue: 74)",-1.54
13,"UniProt P0ACN7 (peptide sequence: LMDCELIIR, peptide start residue: 326)",1.5
14,"UniProt P37903 (peptide sequence: VHVHVEEGSPKDR, peptide start residue: 86)",-1.8
15,"UniProt P76550 (peptide sequence: PISNGAFYR, peptide start residue: 210)",-0.83
16,"UniProt P0A6H5 (peptide sequence: VQAIEKNR, peptide start residue: 113)",1.65
17,"UniProt P25539 (peptide sequence: LADAPQFK, peptide start residue: 342)",-0.381
18,"UniProt P27278 (peptide sequence: TFMSISGAQIR, peptide start residue: 202)",-2.94
19,"UniProt P67910 (peptide sequence: YFNVYGPR, peptide start residue: 167)",-0.736
20,"UniProt P39364 (peptide sequence: IIGQLMSDIR, peptide start residue: 82)",-0.915

# Source: the supplement of paper PMC12819154, “High-throughput peptide-centric local stability assay extends protein–ligand identification to membrane proteins, tissues and bacteria” (Nature Structural & Molecular Biology, 2025)
